Screening results: PubChem, National Center for Advancing Translational Sciences (NCATS)
ALDH1A1 block: blocks purified human ALDH1A1 activity; Potency, µM (series often up to 75.3 µM), usual class: inhibitors; 7.3% of 220,000 active; Purified ALDH1A1, NADH fluorescence, propionaldehyde substrate; P00352; active = well fitted inhibition curve with a large enough effect, not every such curve was filed as active; inconclusive = small, poorly fitted or top-dose-only effect, or another doubt; inactive = no such curve, though single readings can be large or run the other way
Target sequence (P00352 whole entry, looked up): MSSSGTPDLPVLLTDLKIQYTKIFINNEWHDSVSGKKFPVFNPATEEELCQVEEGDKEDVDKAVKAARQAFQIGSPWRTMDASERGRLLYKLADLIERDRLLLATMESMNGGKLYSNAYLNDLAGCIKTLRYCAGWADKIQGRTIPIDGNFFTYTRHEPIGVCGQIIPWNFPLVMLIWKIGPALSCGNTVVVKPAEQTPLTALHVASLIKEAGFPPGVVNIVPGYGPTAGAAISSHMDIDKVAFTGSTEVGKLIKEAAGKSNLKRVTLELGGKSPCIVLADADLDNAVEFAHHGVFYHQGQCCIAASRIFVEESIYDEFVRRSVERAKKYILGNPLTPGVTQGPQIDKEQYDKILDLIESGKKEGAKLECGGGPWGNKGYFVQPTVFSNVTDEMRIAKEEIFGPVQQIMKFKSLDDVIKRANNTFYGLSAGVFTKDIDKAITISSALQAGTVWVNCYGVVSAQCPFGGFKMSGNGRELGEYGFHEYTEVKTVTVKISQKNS
NPSR antag: neuropeptide S receptor (human) antagonism, cAMP | Q6W5P4 | CHO-NPSR cells, cAMP TR-FRET, antagonist mode | Potency, µM (series often up to 38.3 µM), most hits filed as inhibitors | 1% of 220,000 active | AID 1461; also: nearly all actives have a fitted effect of over 50% in size
HPGD block: blocks human HPGD enzyme activity; 4.3% of 150,000 active; purified HPGD, NADH fluorescence kinetic, PGE2 substrate; Potency, µM, most hits filed as inhibitors; P15428; AID 894; active = well fitted inhibition curve with a large enough effect, not every such curve was filed as active; inconclusive = small, poorly fitted or top-dose-only effect, or another doubt; inactive = no such curve, though single readings can be large or run the other way
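NADH formation kinetics: reaction with 30 uM PGE2 and 1 mM NAD+ (final), 20 nM enzyme, Tris-HCl pH 8 with Tween 20, after 15 min compound preincubation at room temperature. Fluorescence change, last versus first of five reads.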
Tau ThT inhib: blocks human tau fibril formation measured by thioflavin T; 2.1% of 270,000 active; Potency, µM (titrated, usually from 57.4 µM), usual class: inhibitors; recombinant tau K18 P301L, heparin-induced fibrillization, ThT fluorescence; P10636; AID 1460; also: nearly all actives have a fitted effect of over 55% in size
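Heparin-induced (20 uM) aggregation of recombinant human K18 P301L tau, 15 uM unlabeled with 0.24 uM labeled, pH 7 acetate buffer, 6 hr at 37 C with compound. Fibrils quantified by 30 uM ThT fluorescence after 1 hr ambient incubation.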
Tau fluor counter: counter-screen for tau fibril formation inhibitors | Potency, µM (titrated, usually from 57.7 µM) | 0.93% of 280,000 active | AID 1463 | tau K18 P301L Alexa594 fluorescence, heparin fibrillization; also: nearly all actives have a fitted effect of over 55% in size
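Human tau K18 P301L (15 uM unlabeled, 0.24 uM Alexa 594-labeled) in 100 mM sodium acetate pH 7 with 20 uM heparin, 6 hr at 37 C. ThT 30 uM added, 1 hr ambient; Alexa 594 FP and total fluorescence read at 555/632 nm.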
Tau fibril FP: inhibitors of human tau fibril formation; Potency, µM (top dose mostly 57.7 µM), most hits filed as inhibitors; 0.39% of 280,000 active; K18 P301L tau heparin fibrillization, Alexa594 FP, 6 h; also: nearly all actives have a fitted effect of over 55% in size
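K18 P301L tau (15 uM unlabeled/0.24 uM Alexa 594-labeled, final) + compound + heparin 20 uM final; 100 mM NaOAc pH 7; 6 hr 37 C; ThT 30 uM final added, 1 hr RT; FP ex 555/em 632 nm.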
Each line names hits and unclear results; the compound was inactive in the other large screens. Compounds with a hit are over-represented: about 9.5% of the library has one in this group of screens. Unless noted, calls follow the shape of the dose curve; as a rule, active = well fitted curve in the direction sought with a large enough effect; inconclusive = small, poorly fitted or top-dose-only effect, or another doubt; inactive = no such curve, though single readings can be large; an effect the other way counts as inactive or inconclusive.

O=C(Nc1ccc2c(c1)OCCO2)c1ccc(Cl)c([N+](=O)[O-])c1	ALDH1A1 block inconclusive, Tau ThT inhib inconclusive, Tau fluor counter inconclusive
O=C1NC(=S)SC1=C1CCCCCC1	ALDH1A1 block 7.08µM, HPGD block 11.2µM, Tau ThT inhib inconclusive
CCN1C(=O)c2cccc3c(S(=O)(=O)Nc4ccncc4)ccc1c23	ALDH1A1 block inconclusive, NPSR antag inconclusive, HPGD block inconclusive
CCc1ccccc1N1CC23C=CC(O2)C(C(=O)OCC(C)C)C3C1=O (stereo unspecified)	none
c1ccc(Sc2ncnc3c2oc2ccccc23)cc1	ALDH1A1 block inconclusive, HPGD block 32µM, Tau ThT inhib inconclusive
Cn1c(=O)[nH]c(=O)c2c1nc1n2CC(COc2ccc3ccccc3c2)O1 (stereo unspecified)	Tau fibril FP inconclusive (no result: ALDH1A1 block, HPGD block, Tau ThT inhib)
Cc1ccc2cc(CN(Cc3ccc4c(c3)OCO4)Cc3nnnn3Cc3ccco3)c(=O)[nH]c2c1	ALDH1A1 block 14µM
CC1C(NC(=O)/C(=N/OC(C)(C)C(=O)O)c2csc(N)n2)C(=O)N1S(=O)(=O)O (stereo unspecified)	none (no result: NPSR antag)
COc1ccc(NS(=O)(=O)c2ccc3c(c2)n(C)c(=O)c(=O)n3C)cc1Cl	Tau fibril FP inconclusive (no result: ALDH1A1 block, NPSR antag, HPGD block)
C=CCNC(=O)c1cc([N+](=O)[O-])cc2c(=O)[nH]c(Nc3ccc(Cl)c(Cl)c3)nc12	Tau ThT inhib inconclusive (no result: NPSR antag)
COc1ccccc1NC(=S)NC(NC(=O)c1ccco1)C(Cl)(Cl)Cl (stereo unspecified)	ALDH1A1 block 14µM
Cc1occc1-c1nnc(SCCCC(=O)c2ccc(F)cc2)n1C	ALDH1A1 block inconclusive
CC(C)COC(=O)NCC12C=CC(O1)C1C(=O)N(c3ccc(Cl)cc3)C(=O)C12 (stereo unspecified)	ALDH1A1 block 0.56µM, HPGD block 18µM
CCOCC(=O)N1CCCC(C(=O)OCC)C1 (stereo unspecified)	ALDH1A1 block 3.5µM
NC(=O)c1ncn(C2OC(CO)C(O)C2O)c1N (stereo unspecified)	Tau fibril FP inconclusive (no result: NPSR antag)
CC(C)=NOc1cc(NC(=O)CCl)cc([N+](=O)[O-])c1	ALDH1A1 block 0.18µM, Tau fluor counter inconclusive
CC(=O)c1nnn(-c2cccc(C#N)c2)c1C	none (no result: ALDH1A1 block, HPGD block, Tau ThT inhib)
N#CCSc1nc2cc(C(=O)N3CCC(C(N)=O)CC3)ccc2c2nc3ccccc3n12	ALDH1A1 block 28µM
O=C1NC(c2ccccc2)Nc2c1sc(=S)n2-c1ccccc1 (stereo unspecified)	ALDH1A1 block 32µM, Tau ThT inhib inconclusive (no result: HPGD block)
CCCCN(C)S(=O)(=O)c1ccc(C(=O)N(CCN(C)C)c2nc3ccc(C)cc3s2)cc1	NPSR antag inconclusive (no result: HPGD block)
COc1cc(C2C=C(C34CC5CC(CC(C5)C3)C4)NC(=S)N2)cc(OC)c1OC (stereo unspecified)	ALDH1A1 block 1.1µM, NPSR antag 10µM
Cc1nc(SCC(=O)c2ccccc2)n[nH]1	ALDH1A1 block 22µM, HPGD block inconclusive
COC(=O)C1=C(C(=O)OC)[C@@H]2N(C)c3ccccc3[C@@]23C[C@@H](C(=O)OC)N(S(=O)(=O)c2ccc(C)cc2)C3=N1	none (no result: NPSR antag)
CCOC(=O)c1ccc(-n2c(CN3CCN(CC)CC3)nc3ccc([N+](=O)[O-])cc3c2=O)cc1	ALDH1A1 block inconclusive, Tau ThT inhib inconclusive (no result: HPGD block)
O=S(=O)(NC1CCCCC1Oc1ccccc1)c1ccccc1 (stereo unspecified)	ALDH1A1 block 16µM
Cc1ccc(S(=O)(=O)OCCc2ccccc2)cc1	none (no result: NPSR antag)
COC(=O)c1sc(-c2ccccc2)cc1NC(=O)Nc1ccccc1Cl	Tau fibril FP inconclusive (no result: ALDH1A1 block, NPSR antag, HPGD block)
O=C(NCc1ccc(F)cc1)c1ccc2c(O)c(S(=O)(=O)c3ccccc3)c(=O)[nH]c2c1	none (no result: ALDH1A1 block, NPSR antag, HPGD block)
Cc1ccc(NCC(=O)c2ccc([N+](=O)[O-])cc2)cc1	ALDH1A1 block 7.9µM, Tau ThT inhib 18µM, Tau fluor counter inconclusive, Tau fibril FP inconclusive (no result: HPGD block)
CSCSC1=C(C#N)C(c2ccccc2Cl)C(C(C)=O)=C(C)N1 (stereo unspecified)	ALDH1A1 block 25.1µM, HPGD block inconclusive, Tau fluor counter inconclusive
Cc1ccc(NC(=O)c2ccccc2N(C)S(=O)(=O)c2ccccc2)c(C)c1	none
CC1CN(C2CCN(S(=O)(=O)c3ccc(F)cc3)CC2)CC(C)O1 (stereo unspecified)	ALDH1A1 block 25µM
CCOc1ccc(C(=O)Nc2ccc3c(c2)OCO3)cc1OCC	none
COc1ccc2nc(N3CCCCC3)c(/C=C3\SC(=S)NC3=O)cc2c1	Tau ThT inhib 14.1µM, Tau fluor counter inconclusive (no result: ALDH1A1 block, HPGD block)
CCOC(=O)C1(CC2CCCCO2)CCN(S(=O)(=O)c2ccc(C)s2)CC1 (stereo unspecified)	ALDH1A1 block 20µM (no result: HPGD block)
